Assay results from PubChem BioAssay AID1159580 (chemical genetic matrix, 2015).
Values joined by “and” are separate entries in the source; they are usually repeats but may differ in a detail not shown here. Equal values may be shown once. Among all 5,500 compounds or so, about 2,000 (36%) were called active. Another 18% or so got no clear call; they are omitted. No stated cut-off is given here; in the data, active means normalized growth mostly below about 0.91 (no sharp cut-off); inconclusive means no clear call, values can overlap the other calls; inactive means mostly above about 0.92. This is one part of the list.

Assay: chemical genetic growth profiling, strain panel (AID 1159580);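 further: tested at 20 µM; growth read once vehicle control cultures reached saturation at 30 °C; 1 = growth at the plate median or of vehicle wells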
Settings: S. cerevisiae deletion strains, growth OD

Measured: normalized growth

CCCCC1=NC2(CCCC2)C(=O)N1Cc1ccc(-c2ccccc2-c2nn[nH]n2)cc1
inactive: locus YAL013W, strain DEP1, stronger effect = lower value 0.984 | locus YAL021C, strain ccr4, stronger effect = lower value 1.01 | locus YAL026C, strain drs2, stronger effect = lower value 1.01 | locus YAL030W, strain snc1, stronger effect = lower value 1.02 | locus YBL061C, strain skt5, stronger effect = lower value 1.02 | locus YBR009C, strain hhf1, stronger effect = lower value 1.01 | locus YBR021W, strain FUR4, stronger effect = lower value 0.985 | locus YBR023C, strain chs3, stronger effect = lower value 1.01 | locus YBR171W, strain sec66, stronger effect = lower value 1.02 | locus YBR229C, strain ROT2, stronger effect = lower value 0.938 | locus YBR231C, strain swc5, stronger effect = lower value 1.03 | locus YBR279W, strain paf1, stronger effect = lower value 1.01 | locus YCL011C, strain gbp2, stronger effect = lower value 1.03 | locus YCL016C, strain dcc1, stronger effect = lower value 1.01 | locus YCL029C, strain bik1, stronger effect = lower value 0.993 | locus YCL069W, strain vba3, stronger effect = lower value 1.02 | locus YCR088W, strain abp1, stronger effect = lower value 1.02 | locus YDL005C, strain med2, stronger effect = lower value 1.03 | locus YDL035C, strain GPR1, stronger effect = lower value 0.974 | locus YDL040C, strain nat1, stronger effect = lower value 1.02 | locus YDL074C, strain BRE1, stronger effect = lower value 1 | locus YDL101C, strain DUN1, stronger effect = lower value 0.99 | locus YDL134C, strain PPH21, stronger effect = lower value 0.988 | locus YDL185W, strain tfp1, stronger effect = lower value 0.987 | locus YDL192W, strain arf1, stronger effect = lower value 0.985 | locus YDR001C, strain nth1, stronger effect = lower value 1 | locus YDR069C, strain doa4, stronger effect = lower value 1.02 | locus YDR101C, strain arx1, stronger effect = lower value 0.998 | locus YDR137W, strain rgp1, stronger effect = lower value 1.01 | locus YDR150W, strain NUM1, stronger effect = lower value 0.97 | locus YDR159W, strain sac3, stronger effect = lower value 1.02 | locus YDR162C, strain NBP2, stronger effect = lower value 0.982 | locus YDR195W, strain ref2 1.02 | locus YDR297W, strain sur2, stronger effect = lower value 1.02 | locus YDR318W, strain mcm21, stronger effect = lower value 1 | locus YDR334W, strain swr1, stronger effect = lower value 1.02 | locus YDR335W, strain msn5, stronger effect = lower value 1 | locus YDR388W, stronger effect = lower value 0.999 | locus YDR392W, strain spt3, stronger effect = lower value 1.01 | locus YDR502C, strain sam2, stronger effect = lower value 0.982 | locus YEL003W, strain gim4, stronger effect = lower value 1.01 | locus YEL037C, strain rad23, stronger effect = lower value 1.02 | locus YEL061C, strain CIN8 (second series), stronger effect = lower value 1.03 | locus YEL061C, strain CIN8, stronger effect = lower value 0.979 | locus YER015W, strain faa2, stronger effect = lower value 1.02 | locus YER016W, strain bim1, stronger effect = lower value 1.01 | locus YER110C, stronger effect = lower value 0.977 | locus YER111C, strain swi4, stronger effect = lower value 1 | locus YER155C, strain BEM2 (second series), stronger effect = lower value 1.05 | locus YER155C, strain BEM2, stronger effect = lower value 1.01 | locus YER167W, strain BCK2, stronger effect = lower value 0.976 | locus YFR010W, strain ubp6, stronger effect = lower value 1.02 | locus YGL078C, strain dbp3, stronger effect = lower value 0.969 | locus YGL086W, strain mad1, stronger effect = lower value 0.988 | locus YGL167C, strain pmr1, stronger effect = lower value 1.02 | locus YGL173C, strain kem1, stronger effect = lower value 1.02 | locus YGL227W, strain vid30, stronger effect = lower value 1.01 | locus YGL240W, strain doc1, stronger effect = lower value 0.993 | locus YGL248W, strain PDE1, stronger effect = lower value 0.979 | locus YGL253W, strain hxk2, stronger effect = lower value 1.01 | locus YGR078C, strain PAC10, stronger effect = lower value 1.02 | locus YGR135W, strain pre9, stronger effect = lower value 1.02 | locus YGR229C, strain SMI1, stronger effect = lower value 1.01 | locus YGR252W, strain gcn5, stronger effect = lower value 0.931 | locus YHR013C, strain ard1, stronger effect = lower value 1.01 | locus YHR027C, strain rpn1, stronger effect = lower value 1.01 | locus YHR030C, strain SLT2, stronger effect = lower value 0.994 and 0.967 | locus YHR079C, strain IRE1 (second series), stronger effect = lower value 0.989 | locus YHR079C, strain IRE1, stronger effect = lower value 0.973 | locus YHR094C, strain hxt1, stronger effect = lower value 0.992 | locus YHR129C, strain ARP1, stronger effect = lower value 1 | locus YHR142W, strain chs7, stronger effect = lower value 1.01 | locus YHR200W, strain rpn10, stronger effect = lower value 0.99 | locus YIL066C, strain RNR3, stronger effect = lower value 0.974 | locus YIL073C, strain SPO22, stronger effect = lower value 1.01 | locus YIL125W, strain kgd1, stronger effect = lower value 0.966 | locus YIR030C, strain dcg1, stronger effect = lower value 0.978 | locus YJL092W, strain hpr5, stronger effect = lower value 1.01 | locus YJL095W, strain BCK1 (second series), stronger effect = lower value 1.02 | locus YJL095W, strain BCK1, stronger effect = lower value 1.06 and 1.01 | locus YJL115W, strain asf1, stronger effect = lower value 0.999 | locus YJL129C, strain trk1, stronger effect = lower value 1.01 | locus YJL134W, strain LCB3, stronger effect = lower value 0.98 | locus YJL154C, strain vps35, stronger effect = lower value 1.01 | locus YJL164C, strain tpk1, stronger effect = lower value 0.997 | locus YJL166W, strain qcr8, stronger effect = lower value 1.03 | locus YJL168C, strain set2, stronger effect = lower value 0.993 | locus YJL187C, strain SWE1 (second series), stronger effect = lower value 1.01 | locus YJR043C, strain POL32, stronger effect = lower value 1.02 | locus YJR066W, strain TOR1, stronger effect = lower value 0.953 | locus YJR075W, strain HOC1, stronger effect = lower value 1.01
